Measured values: PubChem BioAssay (NCI)
Compounds without any hit were thinned out: in the full panel of roughly 83,000, 20% have a hit.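 For each line, cells grew in 96-well plates with the test compound present at a single concentration for 48 hours.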 Unmarked numbers belong to inactive results. Calls of active or inactive are those of the source. Rule for the calls: active = growth percent below 10; inactive = the rest.

Tests used:
Test in all cases: NCI-60 one-dose screen, 48 h (100 = growth as untreated, 0 = no growth, -100 = all killed)
Conditions in all cases: 10 µM unless noted
NCI-H23 lung = system: NCI-H23 lung
NCI-H226 lung = system: NCI-H226 lung
NCI-H322M lung = system: NCI-H322M lung
HOP-62 NSCLC = system: HOP-62 NSCLC
NCI-H460 lung = system: NCI-H460 lung
HOP-92 NSCLC = system: HOP-92 NSCLC
NCI-H522 lung = system: NCI-H522 lung
A549/ATCC NSCLC = system: A549/ATCC NSCLC
786-0 renal = system: 786-0 renal
COLO 205 colon = system: COLO 205 colon

| SMILES | growth (NCI-H23 lung) | growth (NCI-H226 lung) | growth (NCI-H322M lung) | growth (HOP-62 NSCLC) | growth (NCI-H460 lung) | growth (HOP-92 NSCLC) | growth (NCI-H522 lung) | growth (A549/ATCC NSCLC) | growth (786-0 renal) | growth (COLO 205 colon) |
| --- | --- | --- | --- | --- | --- | --- | --- | --- | --- | --- |
| COc1cc(/C=C/C(=O)c2cccc(Nc3nc(Nc4ccccc4)nc(Nc4ccccc4)n3)c2)cc(OC)c1OC | 40.7% | 68.6% | 87.2% | 74.6% | 59.9% | -48.2% (active) | 87.8% | 59.5% | 65.1% | 61.2% |
| CCO/C=N/C1=C(C#N)C(c2ccc(OC)cc2)c2sc3c(F)cccc3c2O1 (stereo not given) | 48.9% | 63% | 51.5% | 49.5% | 12.7% | 62.6% | 0.128% (active) | 43.3% | 33.3% | 39.2% |
| COc1ccc(-c2nc(/C=C3\SC(=NCc4ccccc4)NC3=O)c3ccccn23)cc1 | -73.4% (active) | 5.75% (active) | 20.4% | -50.7% (active) | -54.6% (active) | -38.2% (active) | -36% (active) | -27.3% (active) | -96.3% (active) | -69.1% (active) |
| O=C(/C=C/c1ccccc1)c1cccc(OCCCOc2cccc(C(=O)/C=C/c3ccccc3)c2)c1 | 95.5% | 108% | 105% | 116% | 101% | 101% | 90.3% | 87.2% | 92.9% | 94.1% |
| O=C(OCc1ccc2c(Cl)cc(Cl)c(O)c2n1)n1cncn1 | 44.5% | 59.1% | 50.4% | 27.5% | 19.9% | 49.4% | 51.4% | 22.1% | 45.7% | 96.5% |
| O=C1Nc2ccc(I)cc2C1=O | 89.7% | 92.8% | 107% | 84.4% | 107% | 104% | 93.4% | 88.7% | 109% | 88.9% |
| CC(=O)Cc1nsc(NC(=O)c2cc(-c3cc(Cl)cc(Cl)c3)oc2C)n1 | 101% | 96.3% | 100% | 95.9% | 103% | 105% | 86.6% | 94.3% | 98% | 107% |
| N#C/C(=C\c1ccc2ccccc2c1)c1cc2ccccc2[nH]1 | 48.8% | 67.9% | 63.3% | 40.4% | 13.3% | 41.5% | 1.83% (active) | 51.1% | 41.1% | 24.9% |
| CNC(=O)c1cc(Oc2ccc3nc(NC(C)=O)sc3c2)ccn1 | 103% | 101% | 104% | 109% | 104% | 99.9% | 104% | 102% | 94.6% | 105% |
| COc1ccc(C(=O)C2C(c3ccc(OC)cc3)CN(C)C23C(=O)Nc2ccccc23)cc1 (stereo not given) | 86.1% | 88% | 103% | 94.3% | 97.7% | 83% | 76.4% | 87.9% | 96% | 105% |
| O=[N+]([O-])/C(=C/C=C/c1ccccc1)c1ccccc1 | 75.5% | 87.8% | 100% | 35.9% | 70.7% | -8.76% (active) | 19.8% | 72.6% | -7.75% (active) | 23.2% |
| O=C1c2ccc3c4ccc5c6c(ccc(c7ccc(c2c37)C(=O)N1CCC[P+](c1ccccc1)(c1ccccc1)c1ccccc1)c64)C(=O)N(CCC[P+](c1ccccc1)(c1ccccc1)c1ccccc1)C5=O | 28.1% | 105% | 84.2% | 60.3% | 28% | 77.3% | 67.6% | 43.8% | 91.2% | 15.5% |
| CN([O-])c1nc(N(C)[O-])nc(N2CCOCC2)n1.CN([O-])c1nc(N(C)[OH2+])nc(N2CCOCC2)n1.[Fe+3] | 100% [100 µM] | 101% [100 µM] | 104% [100 µM] | 165% [100 µM] | 36.1% [100 µM] | 61.7% [100 µM] | 52.9% [100 µM] | 72.7% [100 µM] | 114% [100 µM] | 144% [100 µM] |
| O=C(CN1C(=O)CCC1=O)Nc1ncc(Cc2ccc(F)cc2)s1 | 98.6% | 95.9% | 102% | 105% | 106% | 99.9% | 99% | 108% | 101% | 113% |
| Cc1ccc(NC(=S)NNC(=S)NNc2ccccc2)cc1C | 99.9% | 99.7% | 85.5% | 106% | 96.3% | 55.4% | 86.3% | 101% | 114% | 107% |
| Nc1ncnc2c1N=C(c1ccc3c(c1)OCO3)CC(c1cccc(Nc3ccnc4cc(Cl)ccc34)c1)N2 (stereo not given) | 49.8% | 69.8% | 76.2% | 64% | 59.8% | 26.6% | 58% | 67.2% | 55.1% | 82.7% |
| C=CC(=O)NCc1ccc(Nc2nccc(-c3ccc(N4CCCC4)c(C#N)c3)n2)cc1 | 49.7% | 39.9% | 41% | 17.1% | 23.3% | 36.8% | 19.2% | 19.2% | 17.6% | 31.4% |
| CN(C)Cc1ccc(NC(=O)c2cncc(C#Cc3cnc(N)c4ncccc34)c2)cc1F | 78.1% | 130% | 109% | 96.5% | 67.4% | 80.7% | 100% | 65.7% | -71.8% (active) | 49.5% |
| CC(=O)N(N=Nc1ccccc1)c1cccc2ccccc12 | 86.9% | 92.5% | 94.3% | 90.5% | 55.7% | 96.5% | 75.1% | 97.4% | 97.6% | 91.9% |
| CCOC(=O)c1ccc2[nH]c(O)c(C(=Nc3ccc(N(C)C(=O)CN4CCN(C)CC4)cc3)c3ccccc3)c2c1 | -59.3% (active) | 15.5% | 11.7% | -5.97% (active) | -27.1% (active) | 30.3% | -48.8% (active) | -20.5% (active) | -95% (active) | -56.3% (active) |
| O=C(CSc1nnc2n1S(=O)(=O)c1ccccc1N2c1ccccc1)Nc1nc2ccc(F)cc2s1 | 80.3% | 93.2% | 113% | 82.3% | 106% | 88% | 87.2% | 93.3% | 96.2% | 106% |
| C=C1C(=O)O[C@H]2[C@H]1CC/C(COC(=O)CCSCCC(=O)OC/C1=C/CC[C@@]3(C)O[C@H]3[C@H]3OC(=O)C(=C)[C@@H]3CC1)=C\CC[C@@]1(C)O[C@@H]21 | 9.21% (active) | -39.5% (active) | 80.5% | 86.9% | 9.87% (active) | -50.2% (active) | -75.8% (active) | 71.1% | -21.9% (active) | -72.3% (active) |
| COc1ccc(/C=N/NC(=O)CCN2c3ccccc3Sc3ccccc32)cc1 | 75.6% | 86.5% | 83.4% | 75.3% | 85.4% | 62.7% | 62.1% | 77.6% | 91.5% | 88.5% |
| CCN(c1ccc(Cl)cc1)c1nc(-c2ccc([N+](=O)[O-])cc2)cs1 | 92% | 91.9% | 86.7% | 99.6% | 99.6% | 83.6% | 82.8% | 97.6% | 89% | 113% |
| COc1ccc2nc(NC(=O)CSc3nnc4n3S(=O)(=O)c3ccccc3N4C)sc2c1 | 94.9% | 103% | 102% | 97.9% | 112% | 90.5% | 70.9% | 77.9% | 103% | 138% |
| C[C@]12CC[C@@H]3c4ccc(O)c([N+](=O)[O-])c4CC[C@H]3[C@@H]1CCC2=O | 95.7% | 95.7% | 99% | 104% | 112% | 86.6% | 85.8% | 102% | 90.1% | 159% |
| N#Cc1cccc(NC(=O)c2oc3ccccc3c2-c2cnn(-c3ccccc3)c2)c1 | 83.7% [50 µM] | 72.5% [50 µM] | 74.1% [50 µM] | 92.6% [50 µM] | 84.3% [50 µM] | -23.3% [50 µM] (active) | 59% [50 µM] | 81.4% [50 µM] | 85.7% [50 µM] | 91.8% [50 µM] |
